According to PubChem BioAssay (EPA / NIEHS):
Calls of active or inactive are those of the source. Rule for the calls: active = hit-call score of the fitted dose curve at least 0.9, where 1 is the maximum; inactive = score below 0.9.

What follows are molecules tested on Collagen III, COL3A1 (gene 1281) (assay: BSK_hDFCGF_CollagenIII: BioMAP Diversity Plus: hDFCGF Assay for Collagen III Biomarker Activity (AID 2283056)). Settings: primary human foreskin fibroblasts; actives raise or lower the signal.
Protocol: BSK_hDFCGF is a cell-based, multiplexed-readout assay that uses foreskin fibroblast, a human skin primary cell, with measurements taken at 24 hours after chemical dosing in a 96-well plate.BSK_hDFCGF_CollagenIII is an assay component measured in the BSK_hDFCGF assay. It measures Collagen antibody related to regulation of gene expression using ELISA technology.Data from the assay component BSK_hDFCGF_CollagenIII was analyzed into 1 assay endpoint. This assay endpoint, BSK_hDFCGF_CollagenIII, was analyzed with bidirectional fitting relative to DMSO as the negative control and baseline of activity. Using a type of binding reporter, gain or loss-of-signal activity can be used to understand changes in the signaling as they relate to the gene COL3A1. Furthermore, this assay endpoint can be referred to as a primary readout, because this assay has produced multiple assay endpoints where this one serves a signaling function. To generalize the intended target to other relatable targets, this assay endpoint is annotated to the cell adhesion molecules intended target family, where the subfamily is collagen.
The levels of cell surface (or secreted, indicated by the prefix "s") biomarker endpoints were measured by ELISA. Overt cytotoxicity to cells in confluent adherent cultures (all systems other than the BT system) was assessed by measuring total protein levels using sulforhodamine B (SRB) staining in parallel cultures at the time of biomarker measurements, indicated as SRB endpoints. For proliferation assays for adherent cell types, individual cell types are cultured at sub-confluence and relative cell numbers quantified by SRB staining at time points optimized for each system (48 h: 3C and CASM3C systems; 72 h: BT and HDF3CGF systems; 96 h: SAg system). SRB was performed by staining cells with 0.1% SRB after fixation with 10% TCA and reading wells at 560 nm.Viability and proliferation of PBMC (T cells) was quantified by Alamar Blue reduction for the SAg and BT systems. For PBMC viability (referred to as PBMC Cytotoxicity within the assay endpoint names), cells were plated (75,000/well in a 96-well plate) and then chemical samples added for 1 h before addition of activators, SEB and TSST-1 (20 ng/mL final concentration each). Cells were incubated for 90 h. Then, Alamar Blue (20 uL/well) (Invitrogen, Cat DAL1100) was added for 6 h, and the plates were read with a fluorescence microplate reader at 546/580 nm (excitation/emission). For PBMC proliferation, cells were plated and activated as above but incubated for only 16 h prior to addition of Alamar Blue. Plates were read after 6 h.
In the case of CNC(=O)N(C)c1nnc(C(C)(C)C)s1, the outcome is reported as “inactive”.
In the case of CCOC(=O)C(C)OC(=O)c1cc(Oc2ccc(C(F)(F)F)cc2Cl)ccc1[N+](=O)[O-] (stereo not given), the AC50 is reported as 6.41 µM (active).
CO/N=C(/C1=NOCCO1)c1ccccc1Oc1ncnc(Oc2ccccc2Cl)c1F was tested, and the outcome was “inactive”.
In the case of CC(C)=CC1C(C(=O)OCc2coc(Cc3ccccc3)c2)C1(C)C (stereo not given), the AC50 is reported as 12.2 µM (active).
For CCNC(=O)NC(=O)C(C#N)=NOC, the outcome was “inactive”.
In the case of CCOc1cc(C(C)(C)C)ccc1C1COC(c2c(F)cccc2F)=N1 (stereo not given), the AC50 is reported as 5.45 µM (active).
In the case of CSC(=O)c1c(C(F)F)nc(C(F)(F)F)c(C(=O)SC)c1CC(C)C, the outcome is reported as “inactive”.
With Cc1cc(C)nc(Nc2ccccc2)n1 the outcome was “inactive”.
For CN=C=S, the outcome was “inactive”.
In the case of CC1(C)CON(Cc2ccccc2Cl)C1=O, the outcome is reported as “inactive”.
With CCN(CC)C(=O)C(C)Oc1cccc2ccccc12 (stereo not given) the AC50 was 0.148 µM (active).
For COc1cc(OC)nc(NC(=O)NS(=O)(=O)c2ncccc2OCC(F)(F)F)n1, the outcome was “inactive”.
CCN(CC)c1nc(C)cc(OP(=S)(OC)OC)n1 was tested, and the outcome was “inactive”.
In the case of CC(C)NC(=O)N1CC(=O)N(c2cc(Cl)cc(Cl)c2)C1=O, the AC50 is reported as 0.702 µM (active).
In the case of COP(=S)(OC)Oc1ccc([N+](=O)[O-])c(C)c1, the AC50 is reported as 22.7 µM (active).
COC(=O)NC(=S)Nc1ccccc1NC(=S)NC(=O)OC was tested, and the outcome was “inactive”.
With Nc1c(Cl)c(F)nc(OCC(=O)O)c1Cl the outcome was “inactive”.
Cc1nc(N(C)C)nc(OC(=O)N(C)C)c1C was tested, and the outcome was “inactive”.
With COc1ccc(-c2ccccc2)cc1NNC(=O)OC(C)C the outcome was “inactive”.
For N#CN=C1SCCN1Cc1ccc(Cl)nc1, the outcome was “inactive”.
COCC(C)N(C(=O)CCl)c1c(C)csc1C (stereo not given) was tested, and the outcome was “inactive”.
In the case of CC1(C)C(C=C(Cl)Cl)C1C(=O)OC(C#N)c1cccc(Oc2ccccc2)c1 (stereo not given), the outcome is reported as “inactive”.
CC(C)C1(C)N=C(c2ncccc2C(=O)O)NC1=O (stereo not given) was tested, and the outcome was “inactive”.
In the case of CNC(=O)Oc1cccc2ccccc12, the outcome is reported as “inactive”.
C=CCOC(=O)C(C)(C)OC(=O)c1cc(-n2c(=O)cc(C(F)(F)F)n(C)c2=O)ccc1Cl was tested, and the outcome was “inactive”.
In the case of CCCCC(O)(Cn1cncn1)c1ccc(Cl)cc1Cl (stereo not given), the AC50 is reported as 29.9 µM (active).
CS(=O)(=O)c1cc(C(F)(F)F)ccc1C(=O)c1cnoc1C1CC1 was tested, and the outcome was “inactive”.
In the case of O=C(Nc1ccccc1-c1ccc(Cl)cc1)c1cccnc1Cl, the outcome is reported as “inactive”.
In the case of COC(=O)c1c(C(F)F)nc(C(F)(F)F)c(C2=NCCS2)c1CC(C)C, the outcome is reported as “inactive”.
With CC1(C)CCC(=Cc2ccc(Cl)cc2)C1(O)Cn1cncn1 (stereo not given) the outcome was “inactive”.
In the case of Cc1cnc(C2=NC(C)(C(C)C)C(=O)N2)c(C(=O)O)c1 (stereo not given), the outcome is reported as “inactive”.
In the case of Clc1nc(Cl)nc(Nc2ccccc2Cl)n1, the outcome is reported as “inactive”.
In the case of COP(=S)(OC)SCn1nnc2ccccc2c1=O, the outcome is reported as “inactive”.
With Cc1ccc(N=CN(C)C=Nc2ccc(C)cc2C)c(C)c1 the AC50 was 13.3 µM (active).
In the case of N#Cc1c[nH]cc1-c1cccc2c1OC(F)(F)O2, the outcome is reported as “inactive”.
For CCOc1nc(F)cc2nc(S(=O)(=O)Nc3c(Cl)cccc3Cl)nn12, the outcome was “inactive”.
C=C(C)CN(CC)c1c([N+](=O)[O-])cc(C(F)(F)F)cc1[N+](=O)[O-] was tested, and the outcome was “inactive”.
In the case of COP(=O)(OC)O/C(C)=C/C(=O)N(C)C, the outcome is reported as “inactive”.
CC(C)Oc1cccc(NC(=O)c2ccccc2C(F)(F)F)c1 was tested, and the outcome was “inactive”.
COCc1cnc(C2=NC(C)(C(C)C)C(=O)N2)c(C(=O)O)c1 (stereo not given) was tested, and the outcome was “inactive”.
